Screening results (PubChem)
D1 agonist = Allosteric Agonists of the Human D1 Dopamine Receptor: qHTS | D(1A) dopamine receptor (Homo sapiens), P21728 | 360,000 compounds, 1% hits | AID 504660, 2011 | activation, % at 2 µM | HEK293 T-REx D1 cells, calcium flux, agonist mode; in the data active = activation above about 30%; note: 0% is about no effect
Target sequence (P21728 whole entry, looked up): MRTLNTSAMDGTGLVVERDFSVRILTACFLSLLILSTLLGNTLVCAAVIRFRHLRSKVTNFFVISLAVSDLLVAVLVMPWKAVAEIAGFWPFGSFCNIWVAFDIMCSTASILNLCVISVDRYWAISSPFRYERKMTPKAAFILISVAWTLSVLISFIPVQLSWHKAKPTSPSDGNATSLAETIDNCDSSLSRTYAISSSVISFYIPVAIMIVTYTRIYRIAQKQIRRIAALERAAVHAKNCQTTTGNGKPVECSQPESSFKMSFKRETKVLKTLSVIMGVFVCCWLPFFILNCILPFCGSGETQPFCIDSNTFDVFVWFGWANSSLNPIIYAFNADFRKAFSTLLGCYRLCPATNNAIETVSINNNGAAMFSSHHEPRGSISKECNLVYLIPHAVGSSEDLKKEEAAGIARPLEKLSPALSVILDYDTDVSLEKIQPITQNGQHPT
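Agonism was scored from calcium flux recorded over 180 s (1 read/s) after pintool compound addition, following a 10-cycle baseline. Cells were inducible force-coupled HEK293 TREx D1, plated overnight at 30 C and loaded with no-wash calcium dye.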
D1 antagonist = Antagonist of Human D 1 Dopamine Receptor: qHTS. D(1A) dopamine receptor (Homo sapiens), P21728. 360,000 compounds, 3.2% hits. AID 504652, 2011. HEK293 TREx D1 cells, calcium flux, dopamine EC80; stronger effect = lower value. activity change, negative = inhibition, % at 10 µM; in the data active = activity change below about -30%; note: % is set by controls: 0 for no effect and ±100 for the full control effect
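Allosteric or orthosteric antagonism assessed as attenuation of the calcium response to EC80 dopamine, added 180 s after compound, in induced HEK293 Trex D1 cells loaded with no-wash calcium dye.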
DRD3 agonist = qHTS of D3 Dopamine Receptor Agonist: qHTS; D(3) dopamine receptor (Homo sapiens), P35462; D3R DiscoveRx beta-arrestin cells, luminescence, 90 min; max activation, %; 410,000 compounds, 0.58% hits; in the data active = max activation above about 30%; note: 0% is about no effect
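Cells at 1500/well, incubated overnight, then treated with pinned compounds (dopamine as control) for 90 min at 37 degrees C. DiscoveRx reagent added for 30 - 60 minutes at room temperature; luminescence read.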
D1 PAM = Potentiators of Human D1 Dopamine Receptor: qHTS. D(1A) dopamine receptor (Homo sapiens), P21728. HEK293 TREx D1 cells, calcium flux, dopamine EC20 potentiation. potentiation, % at 10 µM. 360,000 compounds, 0.036% hits. AID 504651, 2011; in the data active = potentiation above about 30%; note: 0% is about no effect
D3 antag = qHTS of D3 Dopamine Receptor Antagonist: qHTS; D(3) dopamine receptor (Homo sapiens), P35462; D3R cells, DiscoveRx beta-arrestin luminescence, antagonist mode; stronger effect = lower value; max response, negative = inhibition, %; 360,000 compounds, 2.5% hits; AID 652054, 2013; in the data active = max response below about -50%; inconclusive = no clear call, values can overlap the other calls; note: % is set by controls: 0 for no effect and ±100 for the full control effect
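Cells plated overnight at 1500 cells/well, then exposed to library compounds with dopamine controls for 90 minutes at 37 degrees C. DiscoveRx reagent added for 30–60 minutes at room temperature; luminescence read, quantitative HTS format.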
An asterisk follows results filed as active; ? = inconclusive; . = not tested or not shown. Hits are enriched below; roughly 6% of the tested compounds scored in any of these assays.

SMILES	D1 agonist	D1 antagonist	DRD3 agonist	D1 PAM	D3 antag
Cc1ccn2c(Nc3ccc4c(c3)OCCO4)c(-c3cccs3)nc2c1	-1	-8	-5	0	.
Cc1cccc(C)c1NC(=O)CNC(=O)Cc1c[nH]c2ccccc12	1	-10	-10	0	10
CCN(CC)c1ccc(NS(=O)(=O)c2ccc(OC)cc2)cc1	6	-17	3	3	11
Cc1noc(C)c1CSc1nc2sc(C)c(C)c2c(=O)n1-c1ccccc1	4	-6	2	-3	-9
CCCCc1nc2cc(C(=O)NCCc3c(C)n[nH]c3C)ccc2o1	.	.	6	.	9
CC(=O)O[C@H]1[C@@H](O)[C@H](O)[C@H](Oc2c(O)c(C)c3c4c2[C@@H](C)CC[C@@H]4[C@@H](C)C[C@H]3C=C(C)C)O[C@H]1C	.	.	30*	.	96
COc1ccc(N2CCN(Cc3cc(=O)oc4cc5c(cc34)CCCC5)CC2)cc1	0	0	-3	-6	13
Oc1ccccc1C1=Nc2ncnn2C(c2ccc(F)cc2)C1 (stereo unspecified)	0	-42*	4	-5	0
CCOc1ccc(CNC(=O)c2cnc3sc(N(CC)CC)nn3c2=O)cc1OC	0	-8	-8	-5	.
COc1ccc(Cn2c(S(=O)(=O)CC(N)=O)nc3ccccc32)cc1[N+](=O)[O-]	0	-2	.	2	.
Cc1cccc(N2CCN(C(=O)CN3C(=O)NC(C)(C4CC4)C3=O)CC2)c1C (stereo unspecified)	3	3	6	-3	0
COc1cc(C(C)=O)ccc1OCCCN1CCC(c2noc3cc(F)ccc23)CC1	.	.	-26	.	.
CCOC(=O)C1CCCN(C(=O)C2CCN(c3nnc(C)c4c(C)n(-c5ccccc5)nc34)CC2)C1 (stereo unspecified)	0	19	-15	0	.
O=C(COC(=O)CNS(=O)(=O)c1ccc(Br)cc1Cl)NCCc1ccccc1	3	-34*	2	-7	7
CCCCCCCCCCn1c2c(c(=N)c3c1CCC3)CCC2	22	1	-6	-2	-27
COC(=O)c1cccc(N2C(=O)C(Cl)=C(N3CCOCC3)C2=O)c1	1	0	-1	-3	4
COc1cccc(C(=O)N(C)CC2CCN(CCc3cccc(C(F)(F)F)c3)CC2)c1	-3	-32*	-21	5	-16
CCOc1ccccc1NC(=O)Cn1c(=O)n(CCC(C)C)c(=O)c2cccnc21	0	-8	3	-3	.
C=CS(=O)(=O)c1sc(Cl)c(N2CCOCC2)c1[N+](=O)[O-]	1	-11	-16	-6	-72*
COc1ccc(-c2cc(C(F)(F)F)n3nc(C(=O)Nc4cc(Cl)cc(Cl)c4)cc3n2)cc1	0	-3	5	-2	.
CCN1CCN(c2cc(C)c3cc(NC(=O)c4cncc(Br)c4)ccc3n2)CC1	0	13	-11	3	-69*
Cn1ncc(C(=O)N2CCN(c3ccccc3F)CC2)c1C1CCN(C(=O)OC(C)(C)C)CC1	0	17	1	3	.
O=C(CN1CCCC1)Nc1nc(-c2ccc3c(c2)CCN3C(=O)c2ccccc2F)cs1	8	-87*	-18	-8	0
O=C(Nc1ccc(F)c(Cl)c1)C1CC(=O)N(Cc2ccco2)C1 (stereo unspecified)	2	-43*	-5	10	-7
CCCCCn1c(CN2CCN(c3cc(Cl)ccc3C)CC2)nc2c1c(=O)[nH]c(=O)n2C	6	41	87*	-1	18
SMILES	D1 agonist	D1 antagonist	DRD3 agonist	D1 PAM	D3 antag
CCNC(=S)Nc1ccc(Cl)cc1	5	10	8	-6	1
CCN(CC)CCOC(=O)CCc1cccc2ccccc12	0	3	1	-3	-66*
C=CCc1ccc(OCCCCN2CCC(C)CC2)c(OC)c1	4	-18	-19	7	-59*
Cc1ccc(C(=O)Nc2nc(-c3ccccc3)c(-c3ccccc3)o2)cc1	3	-4	-21	-2	-85*
Cc1ccc(-n2nc3c(c2NC(=O)c2ccccc2Br)CS(=O)C3)cc1 (stereo unspecified)	2	-43*	-2	-4	3
Cc1nnc(SCC(=O)Nc2nccs2)s1	-2	6	2	-6	3
COC(=O)c1ccc(C(=O)OC)c(NC(=O)c2c(-c3ccccc3)c(-c3ccccc3)nn(C)c2=O)c1	0	14	8	3	.
Cc1cccc(N(CC(=O)NC2CCCCC2)C(=O)CCCC(=O)Nc2ccccn2)c1	-1	2	-7	3	-28
COc1ccc(S(=O)(=O)Nc2cccc3cccnc23)c([N+](=O)[O-])c1	4	-28	.	-2	.
Cn1cccc1/C=N/NC(=O)CSc1nc2ccccc2n1C	1	-2	-8	-3	-11
COc1cc2c(cc1OC)C1C/C(=N\O)C(CC(C)C)CN1CC2 (stereo unspecified)	0	-67*	-20	-22	-58*
COc1cc(C(=O)NCCSc2ccc(F)cc2)cc(OC)c1OC	2	-2	-5	-2	2
CCOc1ccc(NC(=O)CCc2c(C)nc3c(c(C)nn3-c3ccccc3)c2C)cc1	-1	1	-3	0	.
CCCCNS(=O)(=O)c1ccc(S(=O)(=O)N2CCC3(CC2)OCCO3)cc1	17	-46*	3	-11	-17
Cc1ccc(S(=O)(=O)NCCNC(=O)C2CCCNC2=O)cc1 (stereo unspecified)	5	-46*	4	-3	6
CCOC(=O)c1c(C)[nH]c(C)c1S(=O)(=O)N1CCCC(C(=O)NCc2ccc(C)cc2)C1 (stereo unspecified)	1	-3	-7	-3	.
CN(C)c1ccc(N=Cc2nc(-c3ccccc3)oc2OC(=O)c2cccc(Cl)c2)cc1	27	-32*	-5	-1	-4
COc1cccc(NC(=O)c2ccc(CN3CCc4ccccc4C3)cc2)c1	8	6	-17	-1	-102*
S=C(Nc1ccc(Cl)cc1)NC1CC2CCC(C1)N2Cc1ccccc1 (stereo unspecified)	52*	-43*	-14	8	-76*
COc1cc(/C=C(\C#N)c2nc3ccccc3[nH]2)cc(OC)c1O	109*	-2	3	-1	-16
CC(NC(=O)CCCN1C(=O)c2ccccc2C1=O)c1ccc2c(c1)CCCC2 (stereo unspecified)	3	-40*	-6	9	5
Cc1ccc(C(=O)COC(=O)c2cc(Cl)ccc2O)cc1[N+](=O)[O-]	2	-1	-7	0	-4
Cc1ccc(/C=c2/sc3n(c2=O)CCCN=3)o1	3	-8	-3	-2	2
Cc1cc2oc(=O)cc(CN3CCN(S(=O)(=O)c4cccs4)CC3)c2cc1C	2	-44*	2	-6	2
COc1ccccc1C(=O)C1CCCN(Cc2ccc(Oc3ncccn3)cc2)C1 (stereo unspecified)	3	-2	-16	-5	0
Cc1ccc(C(C)C)c(OCCCN(C)Cc2ccccc2)c1	8	2	-14	-4	-61*
